Data from the supplement of paper PMC11732987, “Enantioselective OTUD7B fragment discovery through chemoproteomics screening and high-throughput optimisation” (Communications Chemistry, 2025).

Experiments:
Assay in all cases: log2 ratio of Biotin-Ahx-Ub-VS probe labelling (fragment/DMSO); higher = less target engagement (more negative = stronger competition), active = hit call of the paper (q ≤ 0.05, log2 ratio ≤ -1)
Conditions in all cases: compound concentration: 200 uM; treatment time: 3 h
[1] = target: T1, OTUD6B (UniProt Q8N6M0)
T1 sequence (whole entry): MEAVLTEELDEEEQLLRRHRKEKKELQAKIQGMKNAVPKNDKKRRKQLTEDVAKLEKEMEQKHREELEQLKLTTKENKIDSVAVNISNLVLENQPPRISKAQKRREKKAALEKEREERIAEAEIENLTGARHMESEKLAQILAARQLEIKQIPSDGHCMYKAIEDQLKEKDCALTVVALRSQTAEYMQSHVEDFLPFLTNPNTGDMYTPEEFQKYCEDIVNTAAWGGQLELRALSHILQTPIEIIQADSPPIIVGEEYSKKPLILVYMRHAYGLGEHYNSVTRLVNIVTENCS
Summary of the method: (§1)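 Fragment (200 µM) or vehicle was incubated for 3 h with triplicate HEK293T lysate samples of 495 µg, which were then treated with Biotin-Ahx-Ub-VS at 0.5 µM final for 1 h. Labelled DUBs were enriched on NeutrAvidin, digested with LysC and trypsin, and analysed by diaPASEF LC-MS/MS. Values are average log2 fragment/vehicle ratios from an unpaired t-test on global-median-normalised Spectronaut label-free quantities, using proteins with ≥2 unique peptides.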

[2] = target: T2, OTUD7B (UniProt Q6GQQ9)
T2 sequence (whole entry): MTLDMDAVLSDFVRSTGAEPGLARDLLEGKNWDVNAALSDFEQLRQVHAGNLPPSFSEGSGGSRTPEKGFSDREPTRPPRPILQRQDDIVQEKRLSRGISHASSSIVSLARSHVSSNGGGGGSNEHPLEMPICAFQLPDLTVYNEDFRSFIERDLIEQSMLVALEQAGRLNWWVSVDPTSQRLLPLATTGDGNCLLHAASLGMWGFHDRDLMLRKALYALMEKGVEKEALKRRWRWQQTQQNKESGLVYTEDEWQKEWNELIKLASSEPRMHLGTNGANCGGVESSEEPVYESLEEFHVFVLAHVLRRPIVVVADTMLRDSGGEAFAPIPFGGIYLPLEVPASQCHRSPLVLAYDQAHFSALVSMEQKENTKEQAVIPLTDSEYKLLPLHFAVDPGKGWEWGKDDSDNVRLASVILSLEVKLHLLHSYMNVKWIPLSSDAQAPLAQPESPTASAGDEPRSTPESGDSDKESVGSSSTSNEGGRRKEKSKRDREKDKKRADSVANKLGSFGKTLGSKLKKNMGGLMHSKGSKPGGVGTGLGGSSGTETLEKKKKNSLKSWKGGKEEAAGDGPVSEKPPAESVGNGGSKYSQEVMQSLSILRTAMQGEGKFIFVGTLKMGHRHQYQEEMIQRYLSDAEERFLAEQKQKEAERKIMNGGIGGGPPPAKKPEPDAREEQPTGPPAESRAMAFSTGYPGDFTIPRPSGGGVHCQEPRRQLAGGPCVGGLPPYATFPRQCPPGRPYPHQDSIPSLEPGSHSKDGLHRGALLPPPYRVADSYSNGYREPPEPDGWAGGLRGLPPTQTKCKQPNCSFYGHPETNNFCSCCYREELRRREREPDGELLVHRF
Summary of the method: as §1

[3] = target: PRPF8 (UniProt Q6P2Q9)
Summary of the method: as §1

[4] = target: T3, PSMD7 (UniProt P51665)
T3 sequence (whole entry): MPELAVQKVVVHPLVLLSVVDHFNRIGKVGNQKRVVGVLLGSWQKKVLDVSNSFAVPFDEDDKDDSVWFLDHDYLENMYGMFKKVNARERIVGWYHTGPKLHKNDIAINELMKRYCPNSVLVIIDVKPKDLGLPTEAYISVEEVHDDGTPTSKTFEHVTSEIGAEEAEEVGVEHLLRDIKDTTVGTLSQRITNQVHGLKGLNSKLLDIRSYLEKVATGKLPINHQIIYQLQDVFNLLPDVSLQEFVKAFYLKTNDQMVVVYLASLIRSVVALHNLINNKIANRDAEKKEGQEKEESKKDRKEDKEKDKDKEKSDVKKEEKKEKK
Summary of the method: as §1

[5] = target: UCHL1 (UniProt P09936)
UCHL1, sequence (P09936 whole entry, looked up): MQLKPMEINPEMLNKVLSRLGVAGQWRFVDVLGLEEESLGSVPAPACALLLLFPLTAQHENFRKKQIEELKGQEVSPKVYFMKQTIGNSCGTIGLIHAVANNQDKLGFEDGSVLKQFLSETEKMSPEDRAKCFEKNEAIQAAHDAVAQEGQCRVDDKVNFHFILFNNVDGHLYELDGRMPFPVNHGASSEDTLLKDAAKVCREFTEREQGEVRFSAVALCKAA
Summary of the method: as §1

[6] = target: T4, UCHL3 (UniProt P15374)
T4 sequence (whole entry): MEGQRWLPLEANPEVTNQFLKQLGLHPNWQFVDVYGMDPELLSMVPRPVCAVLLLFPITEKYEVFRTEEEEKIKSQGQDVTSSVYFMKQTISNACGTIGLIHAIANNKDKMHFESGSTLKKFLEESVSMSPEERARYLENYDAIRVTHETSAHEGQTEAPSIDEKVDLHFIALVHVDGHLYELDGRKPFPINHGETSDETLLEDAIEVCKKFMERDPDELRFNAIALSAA
Summary of the method: as §1

[7] = target: T5, UCHL5 (UniProt Q9Y5K5)
T5 sequence (whole entry): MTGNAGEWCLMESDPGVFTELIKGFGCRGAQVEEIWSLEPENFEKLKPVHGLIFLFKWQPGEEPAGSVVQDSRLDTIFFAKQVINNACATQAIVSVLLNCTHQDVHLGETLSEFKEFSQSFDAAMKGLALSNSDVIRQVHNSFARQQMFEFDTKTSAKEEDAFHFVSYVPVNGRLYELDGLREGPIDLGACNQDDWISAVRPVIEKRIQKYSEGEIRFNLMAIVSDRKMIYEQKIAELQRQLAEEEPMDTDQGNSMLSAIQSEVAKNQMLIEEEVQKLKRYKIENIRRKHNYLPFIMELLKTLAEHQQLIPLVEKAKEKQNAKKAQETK
Summary of the method: as §1

[8] = target: USP10 (UniProt Q14694)
USP10, sequence (Q14694 whole entry): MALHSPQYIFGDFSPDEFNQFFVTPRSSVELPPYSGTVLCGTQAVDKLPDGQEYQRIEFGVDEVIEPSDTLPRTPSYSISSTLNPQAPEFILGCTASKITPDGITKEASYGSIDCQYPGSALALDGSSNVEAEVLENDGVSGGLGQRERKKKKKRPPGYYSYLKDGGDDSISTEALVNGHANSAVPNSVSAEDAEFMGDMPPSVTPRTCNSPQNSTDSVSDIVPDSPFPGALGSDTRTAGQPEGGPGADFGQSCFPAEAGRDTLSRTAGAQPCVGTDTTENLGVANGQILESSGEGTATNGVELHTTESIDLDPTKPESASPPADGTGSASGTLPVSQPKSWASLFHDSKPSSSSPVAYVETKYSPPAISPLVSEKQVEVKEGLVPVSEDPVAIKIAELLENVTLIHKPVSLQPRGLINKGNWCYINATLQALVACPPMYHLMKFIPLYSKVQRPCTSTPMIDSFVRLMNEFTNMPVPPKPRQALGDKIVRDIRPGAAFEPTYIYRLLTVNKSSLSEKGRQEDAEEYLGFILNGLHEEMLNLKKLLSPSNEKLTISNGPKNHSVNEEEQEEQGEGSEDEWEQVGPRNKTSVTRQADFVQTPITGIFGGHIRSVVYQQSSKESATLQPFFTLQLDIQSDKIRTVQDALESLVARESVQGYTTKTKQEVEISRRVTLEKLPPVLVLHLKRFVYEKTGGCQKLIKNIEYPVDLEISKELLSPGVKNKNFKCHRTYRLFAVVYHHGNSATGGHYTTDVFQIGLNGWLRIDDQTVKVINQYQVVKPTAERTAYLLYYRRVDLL
Summary of the method: as §1

[9] = target: T6, USP15 (UniProt Q9Y4E8)
T6 sequence (whole entry): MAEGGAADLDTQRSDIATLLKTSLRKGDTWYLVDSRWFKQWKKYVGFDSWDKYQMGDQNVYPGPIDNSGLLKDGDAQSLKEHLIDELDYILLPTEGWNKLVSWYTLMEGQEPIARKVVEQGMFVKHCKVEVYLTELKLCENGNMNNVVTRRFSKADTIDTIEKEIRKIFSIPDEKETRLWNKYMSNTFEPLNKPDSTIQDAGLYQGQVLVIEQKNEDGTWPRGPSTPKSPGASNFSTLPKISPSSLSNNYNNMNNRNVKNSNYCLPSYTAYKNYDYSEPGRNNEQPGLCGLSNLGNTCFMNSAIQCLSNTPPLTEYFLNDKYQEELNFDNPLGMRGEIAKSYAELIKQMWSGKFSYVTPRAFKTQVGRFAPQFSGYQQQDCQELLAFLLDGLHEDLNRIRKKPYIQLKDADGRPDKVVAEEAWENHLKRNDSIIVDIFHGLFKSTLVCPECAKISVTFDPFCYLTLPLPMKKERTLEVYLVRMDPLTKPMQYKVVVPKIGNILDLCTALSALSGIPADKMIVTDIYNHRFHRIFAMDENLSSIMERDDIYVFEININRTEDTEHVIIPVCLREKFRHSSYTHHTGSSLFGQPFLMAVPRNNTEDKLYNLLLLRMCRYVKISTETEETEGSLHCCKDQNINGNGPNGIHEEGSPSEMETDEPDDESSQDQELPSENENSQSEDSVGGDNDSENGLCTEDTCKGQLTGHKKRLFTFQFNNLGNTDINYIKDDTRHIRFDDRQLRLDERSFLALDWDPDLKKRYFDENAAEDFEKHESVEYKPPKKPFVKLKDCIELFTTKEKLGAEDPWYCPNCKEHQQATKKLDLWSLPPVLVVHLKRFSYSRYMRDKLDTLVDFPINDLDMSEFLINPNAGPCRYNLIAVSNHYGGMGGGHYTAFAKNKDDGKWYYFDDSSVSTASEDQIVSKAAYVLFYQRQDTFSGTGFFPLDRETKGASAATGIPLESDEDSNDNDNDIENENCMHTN
Summary of the method: as §1

[10] = target: USP16 (UniProt Q9Y5T5)
USP16, sequence (Q9Y5T5 whole entry, looked up): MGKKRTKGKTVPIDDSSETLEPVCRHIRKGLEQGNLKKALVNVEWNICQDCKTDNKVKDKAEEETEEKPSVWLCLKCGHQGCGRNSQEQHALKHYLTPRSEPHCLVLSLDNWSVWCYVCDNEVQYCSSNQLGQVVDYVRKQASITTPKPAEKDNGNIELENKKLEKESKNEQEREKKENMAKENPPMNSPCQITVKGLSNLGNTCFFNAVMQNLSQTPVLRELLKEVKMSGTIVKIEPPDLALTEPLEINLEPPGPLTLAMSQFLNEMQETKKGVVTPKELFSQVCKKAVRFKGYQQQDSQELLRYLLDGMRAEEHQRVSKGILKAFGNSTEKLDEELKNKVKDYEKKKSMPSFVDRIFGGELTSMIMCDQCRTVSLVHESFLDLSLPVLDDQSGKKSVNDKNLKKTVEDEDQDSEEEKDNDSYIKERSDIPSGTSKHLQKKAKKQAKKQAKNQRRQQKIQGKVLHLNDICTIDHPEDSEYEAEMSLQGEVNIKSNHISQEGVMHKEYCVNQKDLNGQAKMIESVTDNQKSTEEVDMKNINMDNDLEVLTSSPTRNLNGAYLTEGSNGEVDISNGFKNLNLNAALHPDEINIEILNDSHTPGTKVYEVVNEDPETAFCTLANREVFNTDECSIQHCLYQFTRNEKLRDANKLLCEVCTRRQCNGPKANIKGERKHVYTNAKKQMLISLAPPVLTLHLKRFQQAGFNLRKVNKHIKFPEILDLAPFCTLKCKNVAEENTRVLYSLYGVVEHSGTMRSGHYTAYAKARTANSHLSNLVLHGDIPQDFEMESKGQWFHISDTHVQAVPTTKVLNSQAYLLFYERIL
Summary of the method: as §1

Measured: log2 ratio of Biotin-Ahx-Ub-VS probe labelling

O=C(CCl)N1CCCCCC1c1ncon1 (stereo not given)
active: [5] -1.82
inactive: [1] -0.149 | [2] -0.512 | [3] -0.173 | [4] -0.174 | [6] 0.279 | [7] -0.229 | [8] -0.0372 | [9] -0.142 | [10] -0.0478
